Assay results published in PubChem BioAssay AID1117308 (National Center for Advancing Translational Sciences (NCATS), 2015).
The other results are listed elsewhere or left out. The source made the active and inactive calls. Calls come from the whole dose curve.

Conditions: Ebola pseudovirus entry assay, ratio channel

SMILES | AC50 | outcome
CN(C(=O)CN(CCO)CC(=O)N(C)C(C)(C)Cc1ccccc1)C(C)(C)Cc1ccccc1 | 6.11 µM (active) | –
CCCCN(CCCC)CCC(O)c1cc2c(Cl)cc(Cl)cc2c2cc(C(F)(F)F)ccc12 (centres undefined) | 13.7 µM (active) | –
COc1ccccc1OCCNCC(O)COc1cccc2[nH]c3ccccc3c12 (centres undefined) | 17.2 µM (active) | –
CC[C@]1(O)C[C@@H]2CN(CCc3c([nH]c4ccccc34)[C@@](C(=O)OC)(c3cc4c(cc3OC)N(C)[C@H]3[C@@](O)(C(=O)OC)[C@H](OC(C)=O)[C@]5(CC)C=CCN6CC[C@]43[C@@H]65)C2)C1 | 0.137 µM (active) | –
Clc1ccc(C(Cn2ccnc2)OCc2ccsc2Cl)c(Cl)c1 (centres undefined) | 13.7 µM (active) | –
CO[C@H]1C[C@@H]2CC[C@@H](C)[C@@](O)(O2)C(=O)C(=O)N2CCCC[C@@H]2C(=O)O[C@H]([C@@H](C)C[C@@H]2CC[C@H](O)[C@H](OC)C2)CC(=O)[C@H](C)C=C(C)[C@@H](O)[C@@H](OC)C(=O)[C@H](C)C[C@H](C)C=CC=CC=C1C | – | inactive
CCN(CC)CCCC(C)Nc1ccnc2cc(Cl)ccc12 (centres undefined) | 15.3 µM (active) | –
CCCC(C(=O)OCCN(CC)CC)(c1ccccc1)c1ccccc1 | 4.85 µM (active) | –
CO[C@]12CC[C@@]3(C[C@@H]1[C@](C)(O)C(C)(C)C)[C@@H]1Cc4ccc(O)c5c4[C@@]3(CCN1CC1CC1)[C@H]2O5 | 9.87 µM (active) | –
